Data on 66 compounds can be found in PubChem BioAssay AID588511 (Johns Hopkins Ion Channel Center, 2011).

About 3,600 (1.2%) of roughly 310,000 compounds were called active.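 How the source made its calls: active means ratio plate-corrected score three or more library SD toward inhibition, starting fluorescence score within five deviations; inactive means the rest.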 What follows is part of a selection rich in actives, with near analogues and random picks from the rest.

The test deals with Anoctamin-1 (Mus musculus) (UniProt Q8BHY3). The test is described as follows: blockers of mouse ANO1 Ca-activated Cl channel – cell-based, HTS, primary screen (AID 588511).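 On normalized B-score (activity score, 25-100; higher = stronger inhibition): score derived from kinetic fluorescence span divided by baseline fluorescence per well.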 The conditions noted are these: HEK293 TMEM16A/YFP iodide influx fluorescence, ionomycin; at 10 µM.
Chain of Anoctamin-1 (Mus musculus) (Q8BHY3 whole entry, looked up): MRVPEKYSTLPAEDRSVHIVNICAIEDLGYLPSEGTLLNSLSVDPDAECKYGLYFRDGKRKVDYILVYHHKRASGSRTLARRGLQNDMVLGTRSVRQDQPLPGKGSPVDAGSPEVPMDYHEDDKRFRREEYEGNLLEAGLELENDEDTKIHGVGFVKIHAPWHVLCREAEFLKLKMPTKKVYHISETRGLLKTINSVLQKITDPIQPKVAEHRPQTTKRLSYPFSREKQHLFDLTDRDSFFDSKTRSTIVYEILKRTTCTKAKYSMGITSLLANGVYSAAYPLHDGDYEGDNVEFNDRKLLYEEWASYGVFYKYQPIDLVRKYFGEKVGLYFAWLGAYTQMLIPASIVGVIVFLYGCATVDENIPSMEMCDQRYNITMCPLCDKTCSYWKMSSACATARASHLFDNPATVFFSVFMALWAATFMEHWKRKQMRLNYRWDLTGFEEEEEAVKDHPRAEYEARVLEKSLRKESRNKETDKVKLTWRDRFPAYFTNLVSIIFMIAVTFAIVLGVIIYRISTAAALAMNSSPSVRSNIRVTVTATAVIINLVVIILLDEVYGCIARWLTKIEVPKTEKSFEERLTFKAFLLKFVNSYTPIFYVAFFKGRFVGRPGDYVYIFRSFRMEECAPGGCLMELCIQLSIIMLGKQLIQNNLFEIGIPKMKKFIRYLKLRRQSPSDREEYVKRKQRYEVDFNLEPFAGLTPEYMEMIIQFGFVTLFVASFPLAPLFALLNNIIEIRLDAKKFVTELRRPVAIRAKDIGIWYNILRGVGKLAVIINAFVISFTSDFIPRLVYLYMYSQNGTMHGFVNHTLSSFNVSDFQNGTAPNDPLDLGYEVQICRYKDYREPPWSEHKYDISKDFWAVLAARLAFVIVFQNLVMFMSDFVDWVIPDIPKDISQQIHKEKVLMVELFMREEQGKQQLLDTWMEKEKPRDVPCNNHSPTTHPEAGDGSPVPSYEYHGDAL
As to `CCN(CC)CCCNC(=O)CCn1nc(-c2ccc(Cl)cc2)ccc1=O`, the normalized B-score (activity score, 25-100; higher = stronger inhibition) result was “inactive”. `CS(=O)(=O)c1ccccc1C(=O)Nc1ccc2sccc2c1`: the normalized B-score (activity score, 25-100; higher = stronger inhibition) result was “inactive”.

`Cc1cc(C)c(S(=O)(=O)N2CCOCC2)cc1C`: the normalized B-score (activity score, 25-100; higher = stronger inhibition) entry was “inactive”. With `CN1C(=O)/C(=C\c2cc(Br)cs2)c2ccccc21`, the normalized B-score (activity score, 25-100; higher = stronger inhibition) result was “inactive”.

As to `CC1CCN(C(=O)c2ccc(CSc3ccc(Cl)cc3)cc2)CC1`, the normalized B-score (activity score, 25-100; higher = stronger inhibition) was 25 (active).

Consider `CC1(C)CC(=O)C=C(N2CCCC2)C1`, for which the normalized B-score (activity score, 25-100; higher = stronger inhibition) result is “inactive”. For `Cc1c(C(=O)OCC(=O)N2CCCC2=O)oc2ccccc12`, the normalized B-score (activity score, 25-100; higher = stronger inhibition) entry is “inactive”. `CCOCCCNC(=O)c1cn(CC(C)C)c(=O)c2c1c1ccccc1n2C`: the normalized B-score (activity score, 25-100; higher = stronger inhibition) entry is “inactive”. As to `COc1ccc(CN2CCNC(=O)C2CC(=O)N(C)Cc2ccccn2)cc1OC` (stereo unspecified), the normalized B-score (activity score, 25-100; higher = stronger inhibition) entry is “inactive”. Turning to `Cc1c(C(=O)NC(=S)NCc2cccnc2)oc2ccccc12`, the normalized B-score (activity score, 25-100; higher = stronger inhibition) result was “inactive”. Take `COc1ccc(CCNC(=O)C2CCCN2C(=O)Nc2ccccc2)cc1OC` (stereo unspecified): the normalized B-score (activity score, 25-100; higher = stronger inhibition) entry was “inactive”. The result for `Oc1ccccc1N1CCN(c2ncnc3sc(-c4ccccc4)cc23)CC1` reads “inactive”. On to `O=C(c1cc(COc2ccc(F)c(F)c2)on1)N1CCOCC1`, for which the normalized B-score (activity score, 25-100; higher = stronger inhibition) entry is “inactive”. Regarding `O=C(NCc1ccncc1)NC12CC3CC(CC(C3)C1)C2`, the normalized B-score (activity score, 25-100; higher = stronger inhibition) entry is “inactive”. Regarding `CCOC(=O)C1=C(c2ccc(OC)cc2)C(=O)c2ccccc2C1=O`, the normalized B-score (activity score, 25-100; higher = stronger inhibition) entry was “inactive”. As to `O=C(CCCN1C(=O)/C(=C\c2ccccc2)SC1=S)Nc1ccccc1O`, the normalized B-score (activity score, 25-100; higher = stronger inhibition) entry is “inactive”. As for `Cc1cc2c(cc1C)N(Cc1ccccc1)C1=NCCCN12`, the normalized B-score (activity score, 25-100; higher = stronger inhibition) entry is “inactive”.

Consider `CSc1nnc2c(n1)OC(c1cn(C)c3ccccc13)N(C(C)=O)c1ccccc1-2` (stereo unspecified), for which the normalized B-score (activity score, 25-100; higher = stronger inhibition) entry was “inactive”. As for `CCOC(=O)Cc1csc(NC(=O)CSc2nnc(-c3cccnc3)n2Cc2ccco2)n1`, the normalized B-score (activity score, 25-100; higher = stronger inhibition) is 100 (active).

On to `CC1CN(C(=S)Nc2cccc(F)c2)CC(C)O1` (stereo unspecified), for which the normalized B-score (activity score, 25-100; higher = stronger inhibition) result is “inactive”. In the case of `Cn1c(SCc2ccc(F)cc2)nnc1-c1ccncc1`, the normalized B-score (activity score, 25-100; higher = stronger inhibition) entry is “inactive”. As for `CN(C)CCCN1C(=O)CSC1c1ccc([N+](=O)[O-])cc1` (stereo unspecified), the normalized B-score (activity score, 25-100; higher = stronger inhibition) entry was “inactive”. With `Cc1cc(-c2ccc(C)c(S(=O)(=O)NC(C)Cc3ccco3)c2)on1` (stereo unspecified), the normalized B-score (activity score, 25-100; higher = stronger inhibition) entry is “inactive”.

For `O=C(C1CCCO1)N1CCN(S(=O)(=O)c2ccc(Br)cc2)CC1` (stereo unspecified), the normalized B-score (activity score, 25-100; higher = stronger inhibition) result is “inactive”. Consider `CCOc1cc(/C=N/NC(=O)c2cccc(S(=O)(=O)N3CCOCC3)c2)ccc1OCC(=O)N(C)C`, for which the normalized B-score (activity score, 25-100; higher = stronger inhibition) result is “inactive”. With `OC(c1ccccc1)C(CN1CCOCC1)c1ccccc1` (stereo unspecified), the normalized B-score (activity score, 25-100; higher = stronger inhibition) entry is “inactive”.

With `O=C(CSCc1ccc(Cl)cc1)N1CCN(Cc2ccc3c(c2)OCO3)CC1`, the normalized B-score (activity score, 25-100; higher = stronger inhibition) was 100 (active). On to `CCn1c(SCc2cccc(C(=O)O)c2)nnc1-c1ccc(Cl)cc1`, for which the normalized B-score (activity score, 25-100; higher = stronger inhibition) result is “inactive”.

For `Cc1ccc(SCC(=O)Nc2ccc3c(c2)OCCO3)cc1`, the normalized B-score (activity score, 25-100; higher = stronger inhibition) result was “inactive”. The result for `Cc1ccc(-c2noc(CSc3nnnn3-c3ccccc3)n2)cc1` reads 100 (active); that for `CC1CC(C)(C)n2c(O)c(N=NC(N)=S)c3cccc1c32` (stereo unspecified), “inactive”; that for `COc1ccc(Cc2nnc(SCC(=O)c3cccc([N+](=O)[O-])c3)n2C)cc1`, “inactive”.

Consider `O=C(NNC(=S)NCc1ccco1)C(c1ccccc1)c1ccccc1`, for which the normalized B-score (activity score, 25-100; higher = stronger inhibition) entry was “inactive”.

As for `Cc1ccc(-c2noc(CSc3nnc(-c4cccs4)n3C)n2)cc1`, the normalized B-score (activity score, 25-100; higher = stronger inhibition) entry is “inactive”.

For `CCN(Cc1ccccc1)C(=O)CN1C(=S)NC(C)(C)CC1C` (stereo unspecified), the normalized B-score (activity score, 25-100; higher = stronger inhibition) entry is “inactive”. As to `CCC(C)c1ccccc1NC(=O)CN(C)CC(=O)Nc1ccccc1SC` (stereo unspecified), the normalized B-score (activity score, 25-100; higher = stronger inhibition) result was “inactive”.

For the compound `CC1CCCCN1CCCNC(=O)Cn1ncc2c([nH]c3ccccc32)c1=O` (stereo unspecified), the normalized B-score (activity score, 25-100; higher = stronger inhibition) result is “inactive”. The result for `Cc1noc(C)c1CSc1nc2cc(S(=O)(=O)N3CCOCC3)ccc2o1` reads “inactive”; that for `O=C(C1CCN(Cc2ccc(Cl)cc2)CC1)N1CCN(Cc2ccc3c(c2)OCO3)CC1`, “inactive”. On to `Cc1cc(C)cc(NS(=O)(=O)c2ccc(Oc3ncc(C(F)(F)F)cc3Cl)cc2)c1`, for which the normalized B-score (activity score, 25-100; higher = stronger inhibition) was 25 (active).

Turning to `CC(=O)Nc1ccc(S(=O)(=O)Nc2cc(C)cn(Cc3ccc(C)cc3)c2=O)cc1`, the normalized B-score (activity score, 25-100; higher = stronger inhibition) result was “inactive”. The result for `O=C(CC(O)(C(F)(F)F)C(F)(F)F)Nc1ccc(Cl)c(Cl)c1` reads 100 (active). Consider `CCn1c(=O)c(C(=O)NCc2ccc3c(c2)OCO3)c(O)c2ccccc21`, for which the normalized B-score (activity score, 25-100; higher = stronger inhibition) entry was “inactive”. The result for `Cc1cnc(C)c(N2CCN(C(=O)C3CCC(=O)N(CCc4cccc(F)c4)C3)CC2)n1` (stereo unspecified) reads “inactive”; that for `Cc1cc(C)cc(NC(=O)Cn2cnc3c(nnn3Cc3ccc(F)cc3)c2=O)c1`, “inactive”. In the case of `Cc1ccccc1S(=O)(=O)N1[C@@H](c2cccc(Cl)c2)C(C(=O)O)=CC[C@H]1c1ccc(Cl)cc1`, the normalized B-score (activity score, 25-100; higher = stronger inhibition) was 100 (active). With `CCOC(=O)c1cc2cc(-c3c(C(=O)OCC)oc4cc(O)cc(O)c4c3=O)ccc2o1`, the normalized B-score (activity score, 25-100; higher = stronger inhibition) is 100 (active). In the case of `COc1ccc(NC(=O)c2cnc(NS(=O)(=O)c3ccccc3)nc2)cc1`, the normalized B-score (activity score, 25-100; higher = stronger inhibition) entry was “inactive”. Turning to `Cc1ccc(S(=O)(=O)c2ccc(Oc3ccccc3)cc2)cc1`, the normalized B-score (activity score, 25-100; higher = stronger inhibition) is 100 (active). For `O=C(CCc1ccccc1)Nc1ncc([N+](=O)[O-])s1`, the normalized B-score (activity score, 25-100; higher = stronger inhibition) entry is “inactive”.

On to `C=C(C)Cn1c(C)cc(C)c(S(=O)(=O)c2ccccc2C)c1=O`, for which the normalized B-score (activity score, 25-100; higher = stronger inhibition) is 100 (active). In the case of `COCc1c(C(=O)OCc2c(C)noc2C)oc2ccccc12`, the normalized B-score (activity score, 25-100; higher = stronger inhibition) result was “inactive”. On to `O=C(NCc1cccnc1)c1ccccc1NC(=O)c1c(F)cccc1F`, for which the normalized B-score (activity score, 25-100; higher = stronger inhibition) result was “inactive”. The result for `COc1cc2sc(C)nc2cc1C` reads “inactive”; that for `CN(c1cccc(NC(=O)c2ccc(CN3CCc4ccccc4C3)cc2)c1)S(C)(=O)=O`, 25 (active).

`CCCCSc1nnc2c(n1)OC=Nc1ccccc1-2`: the normalized B-score (activity score, 25-100; higher = stronger inhibition) result is “inactive”.

With `Cc1c(C(=O)Nc2ccccn2)oc2ccc(Br)cc12`, the normalized B-score (activity score, 25-100; higher = stronger inhibition) result was “inactive”. For `O=C(COC(=O)[C@H](Cc1ccccc1)NC(=O)c1cccs1)Nc1cc(F)ccc1F`, the normalized B-score (activity score, 25-100; higher = stronger inhibition) entry is “inactive”. For `O=S(=O)(N1CCCCC1)N1CCNCC1`, the normalized B-score (activity score, 25-100; higher = stronger inhibition) entry was “inactive”.

Regarding `NC(=O)c1c(Nc2nc3c(F)cccc3s2)sc2c1CCCC2`, the normalized B-score (activity score, 25-100; higher = stronger inhibition) is 25 (active). On to `Cc1cccc(-n2c(=O)c3c(C)c(C)sc3n(CC(N)=O)c2=O)c1`, for which the normalized B-score (activity score, 25-100; higher = stronger inhibition) entry was “inactive”. Regarding `C=CCNC(=O)C1CC2c3ccccc3C1c1ccccc12` (stereo unspecified), the normalized B-score (activity score, 25-100; higher = stronger inhibition) entry is “inactive”.

Turning to `O=C(Nc1cccc2ccccc12)N1CCN(Cc2ccc3c(c2)OCO3)CC1`, the normalized B-score (activity score, 25-100; higher = stronger inhibition) result was “inactive”. Regarding `CCC(=O)N1CCCc2ccccc21`, the normalized B-score (activity score, 25-100; higher = stronger inhibition) entry is “inactive”. On to `Cc1ccccc1NC(=O)CNc1ccccc1N1CCCCC1`, for which the normalized B-score (activity score, 25-100; higher = stronger inhibition) result is “inactive”. Regarding `O=C(Cc1ccccn1)c1ccc(O)cc1O`, the normalized B-score (activity score, 25-100; higher = stronger inhibition) result is “inactive”.
